# Publication PMC7862700, “An all-to-all approach to the identification of sequence-specific readers for epigenetic DNA modifications on cytosine”
# Legend:
# Assay in all cases: DAPPL (digital affinity profiling via proximity ligation, sequencing); 10 mM Tris-HCl pH 7.5, 50 mM NaCl, 1 mM DTT, 4% glycerol, room temperature, 30 min; GST-TFs on glutathione beads, 16-mer random dsDNA library, 0.1% formaldehyde crosslink after washing; high values mean tight binding
# FLI1 = target: T1, FLI1 (Homo sapiens, UniProt Q01543 1-452); settings: protein: recombinant; tags: N-terminal GST; dsDNA, one strand shown
# T1 sequence: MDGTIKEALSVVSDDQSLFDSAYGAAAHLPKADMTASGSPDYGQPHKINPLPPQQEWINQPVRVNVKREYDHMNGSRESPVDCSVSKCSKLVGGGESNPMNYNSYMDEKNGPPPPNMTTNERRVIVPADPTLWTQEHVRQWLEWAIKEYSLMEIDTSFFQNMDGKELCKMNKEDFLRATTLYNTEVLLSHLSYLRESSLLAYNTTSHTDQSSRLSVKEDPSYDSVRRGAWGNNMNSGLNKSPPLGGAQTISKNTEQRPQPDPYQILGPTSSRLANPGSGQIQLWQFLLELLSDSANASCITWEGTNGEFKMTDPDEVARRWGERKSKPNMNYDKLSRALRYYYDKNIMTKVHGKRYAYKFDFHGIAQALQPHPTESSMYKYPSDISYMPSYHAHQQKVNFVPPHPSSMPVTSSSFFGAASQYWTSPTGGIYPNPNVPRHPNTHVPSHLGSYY
# Summary of the method: (§1)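 A tag-only sample was pooled with DNA-barcoded human transcription factors that had been expressed in yeast as GST fusions and captured on glutathione beads. The pools were incubated for 30 min at room temperature with 200 nmole of a random double-stranded 16-mer DNA library in Tris/NaCl/DTT/glycerol buffer, then washed, crosslinked with 0.1% formaldehyde, proximity-ligated (BsaI/T4 ligase, 1 h, 37 °C), PCR-amplified and sequenced on an Illumina NextSeq500. Binding signal is each hexamer's read frequency for a factor divided by its frequency for the tag-only sample.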
# ELK1 = target: T2, ELK1 (Homo sapiens, UniProt P19419 1-428); settings: protein: recombinant; tags: N-terminal GST; dsDNA, one strand shown
# T2 sequence: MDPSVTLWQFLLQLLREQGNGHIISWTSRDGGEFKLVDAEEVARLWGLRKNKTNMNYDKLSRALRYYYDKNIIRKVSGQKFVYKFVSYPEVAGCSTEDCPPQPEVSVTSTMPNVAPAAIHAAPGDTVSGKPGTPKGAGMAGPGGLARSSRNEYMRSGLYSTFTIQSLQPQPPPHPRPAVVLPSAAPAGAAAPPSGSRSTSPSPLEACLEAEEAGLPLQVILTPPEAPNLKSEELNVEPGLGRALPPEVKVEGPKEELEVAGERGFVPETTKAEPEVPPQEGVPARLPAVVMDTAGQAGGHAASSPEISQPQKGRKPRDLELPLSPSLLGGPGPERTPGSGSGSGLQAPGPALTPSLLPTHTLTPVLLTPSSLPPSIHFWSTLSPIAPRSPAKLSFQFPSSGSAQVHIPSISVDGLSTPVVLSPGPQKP
# Summary of the method: as §1
# GABPA = target: T3, GABPA (Homo sapiens, UniProt Q06546 1-454); settings: protein: recombinant; tags: N-terminal GST; dsDNA, one strand shown
# T3 sequence: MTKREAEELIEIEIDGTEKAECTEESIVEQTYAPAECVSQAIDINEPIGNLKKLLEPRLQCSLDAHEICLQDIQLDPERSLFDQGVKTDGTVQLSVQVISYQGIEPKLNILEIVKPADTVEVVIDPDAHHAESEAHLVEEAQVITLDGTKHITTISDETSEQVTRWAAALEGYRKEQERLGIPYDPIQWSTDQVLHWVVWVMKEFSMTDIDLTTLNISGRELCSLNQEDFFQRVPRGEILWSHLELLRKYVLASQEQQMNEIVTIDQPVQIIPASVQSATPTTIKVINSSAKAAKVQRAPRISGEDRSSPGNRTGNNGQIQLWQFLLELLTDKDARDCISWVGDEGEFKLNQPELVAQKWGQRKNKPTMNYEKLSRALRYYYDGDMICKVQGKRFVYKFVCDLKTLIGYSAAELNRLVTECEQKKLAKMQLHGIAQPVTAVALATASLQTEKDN
# Summary of the method: as §1
# ERG = target: T4, ERG (Homo sapiens, UniProt P11308 1-479); settings: protein: recombinant; tags: N-terminal GST; dsDNA, one strand shown
# T4 sequence: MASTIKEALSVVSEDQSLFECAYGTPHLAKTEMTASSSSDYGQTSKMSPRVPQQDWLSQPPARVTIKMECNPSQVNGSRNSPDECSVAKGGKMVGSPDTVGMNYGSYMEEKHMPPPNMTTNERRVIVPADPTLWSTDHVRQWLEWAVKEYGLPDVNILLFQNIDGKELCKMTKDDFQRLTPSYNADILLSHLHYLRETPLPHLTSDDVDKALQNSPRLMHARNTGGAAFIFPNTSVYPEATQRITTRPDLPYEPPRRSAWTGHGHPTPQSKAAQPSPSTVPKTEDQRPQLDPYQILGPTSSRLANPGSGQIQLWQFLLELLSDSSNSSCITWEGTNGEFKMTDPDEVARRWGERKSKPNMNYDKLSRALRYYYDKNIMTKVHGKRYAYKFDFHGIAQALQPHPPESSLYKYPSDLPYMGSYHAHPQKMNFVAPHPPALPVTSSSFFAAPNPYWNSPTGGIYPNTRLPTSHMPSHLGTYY
# Summary of the method: as §1
# ELF1 = ELF1 (Homo sapiens, UniProt P32519 1-619); settings: protein: recombinant; tags: N-terminal GST; dsDNA, one strand shown
# Summary of the method: as §1
# EHF = target: T5, EHF (Homo sapiens, UniProt Q9NZC4 1-300); settings: protein: recombinant; tags: N-terminal GST; dsDNA, one strand shown
# T5 sequence: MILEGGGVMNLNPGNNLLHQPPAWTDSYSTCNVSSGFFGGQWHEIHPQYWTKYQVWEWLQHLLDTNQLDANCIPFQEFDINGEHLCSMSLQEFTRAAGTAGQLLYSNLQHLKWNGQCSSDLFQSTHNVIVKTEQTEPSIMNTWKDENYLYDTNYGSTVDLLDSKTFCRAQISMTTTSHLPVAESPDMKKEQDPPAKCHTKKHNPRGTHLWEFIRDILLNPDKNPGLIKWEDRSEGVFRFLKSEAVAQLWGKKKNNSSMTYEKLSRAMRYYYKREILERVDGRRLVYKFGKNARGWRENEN
# Summary of the method: as §1
# SPI1 = SPI1 (Homo sapiens, UniProt P17947 1-270); settings: protein: recombinant; tags: N-terminal GST; dsDNA, one strand shown
# Summary of the method: as §1
# SPIB = SPIB (Homo sapiens, UniProt Q01892 1-262); settings: protein: recombinant; tags: N-terminal GST; dsDNA, one strand shown
# Summary of the method: as §1
# FEV = target: T6, FEV (Homo sapiens, UniProt Q99581 1-238); settings: protein: recombinant; tags: N-terminal GST; dsDNA, one strand shown
# T6 sequence: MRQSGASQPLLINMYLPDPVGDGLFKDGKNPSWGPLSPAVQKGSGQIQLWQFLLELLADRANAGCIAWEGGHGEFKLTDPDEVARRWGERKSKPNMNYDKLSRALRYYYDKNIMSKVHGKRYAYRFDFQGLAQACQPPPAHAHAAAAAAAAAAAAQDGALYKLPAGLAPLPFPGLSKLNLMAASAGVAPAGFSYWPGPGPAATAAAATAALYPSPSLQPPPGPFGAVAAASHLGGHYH
# Summary of the method: as §1
# ETV5 = ETV5 (Homo sapiens, UniProt P41161 1-510); settings: protein: recombinant; tags: N-terminal GST; dsDNA, one strand shown
# Summary of the method: as §1
# HSF1 = HSF1 (Homo sapiens, UniProt Q00613 1-529); settings: protein: recombinant; tags: N-terminal GST; chain copies: 3; dsDNA, one strand shown
# Summary of the method: as §1
# SPIC = target: T7, SPIC (Homo sapiens, UniProt Q8N5J4 1-248); settings: protein: recombinant; tags: N-terminal GST; dsDNA, one strand shown
# T7 sequence: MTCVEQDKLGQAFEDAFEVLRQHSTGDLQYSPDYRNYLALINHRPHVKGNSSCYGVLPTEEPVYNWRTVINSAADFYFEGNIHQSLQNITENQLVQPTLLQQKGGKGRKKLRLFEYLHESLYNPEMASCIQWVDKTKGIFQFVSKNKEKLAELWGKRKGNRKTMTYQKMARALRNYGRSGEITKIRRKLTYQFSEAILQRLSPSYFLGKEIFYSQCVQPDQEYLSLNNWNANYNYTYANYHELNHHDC
# Summary of the method: as §1
# ELF4 = ELF4 (Homo sapiens, UniProt Q99607 1-663); settings: protein: recombinant; tags: N-terminal GST; dsDNA, one strand shown
# Summary of the method: as §1
# ELK4 = target: T8, ELK4 (Homo sapiens, UniProt P28324-2 1-405); settings: protein: recombinant; tags: N-terminal GST; dsDNA, one strand shown
# T8 sequence: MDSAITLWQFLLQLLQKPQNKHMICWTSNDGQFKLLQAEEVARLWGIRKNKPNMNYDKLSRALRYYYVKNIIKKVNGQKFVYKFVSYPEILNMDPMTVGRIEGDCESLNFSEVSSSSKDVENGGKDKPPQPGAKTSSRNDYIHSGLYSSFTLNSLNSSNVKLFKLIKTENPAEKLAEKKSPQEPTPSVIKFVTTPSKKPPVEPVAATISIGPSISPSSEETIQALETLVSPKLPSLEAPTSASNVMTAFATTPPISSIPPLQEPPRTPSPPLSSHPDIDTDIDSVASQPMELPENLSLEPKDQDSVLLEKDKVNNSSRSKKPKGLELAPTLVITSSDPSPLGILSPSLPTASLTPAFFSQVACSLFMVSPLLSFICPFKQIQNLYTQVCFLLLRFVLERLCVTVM
# Summary of the method: as §1
# ETV2 = target: T9, ETV2 (Homo sapiens, UniProt O00321 1-342); settings: protein: recombinant; tags: N-terminal GST; dsDNA, one strand shown
# T9 sequence: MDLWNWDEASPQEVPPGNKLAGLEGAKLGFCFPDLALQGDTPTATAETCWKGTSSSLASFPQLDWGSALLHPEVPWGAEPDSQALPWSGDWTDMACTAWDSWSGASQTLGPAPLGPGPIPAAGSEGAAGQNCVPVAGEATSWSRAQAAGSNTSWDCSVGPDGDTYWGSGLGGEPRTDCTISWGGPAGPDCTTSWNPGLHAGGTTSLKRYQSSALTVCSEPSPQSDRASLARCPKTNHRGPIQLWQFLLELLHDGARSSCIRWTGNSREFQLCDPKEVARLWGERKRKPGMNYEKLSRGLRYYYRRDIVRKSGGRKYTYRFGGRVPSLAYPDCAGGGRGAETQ
# Summary of the method: as §1
# ELF3 = target: T10, ELF3 (Homo sapiens, UniProt P78545 1-371); settings: protein: recombinant; tags: N-terminal GST; dsDNA, one strand shown
# T10 sequence: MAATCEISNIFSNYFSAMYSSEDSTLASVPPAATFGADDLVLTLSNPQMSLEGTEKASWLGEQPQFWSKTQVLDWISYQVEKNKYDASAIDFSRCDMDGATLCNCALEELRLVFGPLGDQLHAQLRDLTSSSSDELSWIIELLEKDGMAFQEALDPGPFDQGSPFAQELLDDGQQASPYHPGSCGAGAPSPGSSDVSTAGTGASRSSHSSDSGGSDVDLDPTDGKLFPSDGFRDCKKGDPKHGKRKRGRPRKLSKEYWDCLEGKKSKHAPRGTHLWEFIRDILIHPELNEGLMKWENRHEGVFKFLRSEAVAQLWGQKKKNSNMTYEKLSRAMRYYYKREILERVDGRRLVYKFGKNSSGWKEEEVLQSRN
# Summary of the method: as §1
# CRX = CRX (Homo sapiens, UniProt O43186 1-299); settings: protein: recombinant; tags: N-terminal GST; dsDNA, one strand shown
# Summary of the method: as §1
# ETV1 = ETV1 (Homo sapiens, UniProt P50549 1-477); settings: protein: recombinant; tags: N-terminal GST; dsDNA, one strand shown
# Summary of the method: as §1
# CRX, sequence (O43186 whole entry): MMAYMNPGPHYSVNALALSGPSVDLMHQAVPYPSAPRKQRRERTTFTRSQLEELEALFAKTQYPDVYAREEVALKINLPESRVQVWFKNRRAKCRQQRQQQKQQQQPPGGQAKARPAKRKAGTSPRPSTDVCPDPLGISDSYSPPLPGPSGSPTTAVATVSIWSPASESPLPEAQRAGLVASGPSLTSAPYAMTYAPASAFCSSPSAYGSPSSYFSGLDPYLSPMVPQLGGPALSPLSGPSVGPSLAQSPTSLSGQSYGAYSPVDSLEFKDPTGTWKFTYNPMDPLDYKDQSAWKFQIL
# ETV5, sequence (P41161 whole entry): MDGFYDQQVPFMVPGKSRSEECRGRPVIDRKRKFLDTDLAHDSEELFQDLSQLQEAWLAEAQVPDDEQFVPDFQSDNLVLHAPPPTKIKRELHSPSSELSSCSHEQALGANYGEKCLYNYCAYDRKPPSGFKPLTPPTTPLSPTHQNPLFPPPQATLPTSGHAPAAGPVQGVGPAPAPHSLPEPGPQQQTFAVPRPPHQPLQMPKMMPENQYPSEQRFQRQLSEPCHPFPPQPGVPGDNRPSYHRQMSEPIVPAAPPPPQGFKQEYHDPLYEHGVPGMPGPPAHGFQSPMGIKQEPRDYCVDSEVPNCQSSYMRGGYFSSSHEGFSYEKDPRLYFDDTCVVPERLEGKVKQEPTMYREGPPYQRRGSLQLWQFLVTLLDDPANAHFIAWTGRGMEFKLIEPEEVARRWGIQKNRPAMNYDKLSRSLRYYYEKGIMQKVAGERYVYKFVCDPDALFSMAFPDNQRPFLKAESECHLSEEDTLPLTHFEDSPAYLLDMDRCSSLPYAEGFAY
# ELF1, sequence (P32519 whole entry): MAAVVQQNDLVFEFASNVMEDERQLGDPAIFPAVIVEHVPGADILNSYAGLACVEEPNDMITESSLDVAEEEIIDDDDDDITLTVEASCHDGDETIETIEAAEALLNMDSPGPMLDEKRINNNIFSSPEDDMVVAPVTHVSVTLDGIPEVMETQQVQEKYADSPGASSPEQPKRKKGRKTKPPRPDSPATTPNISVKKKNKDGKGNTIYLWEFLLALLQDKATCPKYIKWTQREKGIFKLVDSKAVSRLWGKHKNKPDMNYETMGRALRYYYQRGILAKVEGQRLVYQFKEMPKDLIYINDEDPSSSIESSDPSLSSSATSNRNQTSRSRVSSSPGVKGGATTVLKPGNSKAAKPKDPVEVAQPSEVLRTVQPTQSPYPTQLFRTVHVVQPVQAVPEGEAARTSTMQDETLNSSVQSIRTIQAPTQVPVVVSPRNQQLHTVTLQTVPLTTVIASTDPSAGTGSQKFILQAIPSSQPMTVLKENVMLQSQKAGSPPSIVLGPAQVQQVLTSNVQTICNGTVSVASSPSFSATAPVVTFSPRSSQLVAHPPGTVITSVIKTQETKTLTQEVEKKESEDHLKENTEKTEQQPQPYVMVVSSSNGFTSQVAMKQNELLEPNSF
# ELF4, sequence (Q99607 whole entry): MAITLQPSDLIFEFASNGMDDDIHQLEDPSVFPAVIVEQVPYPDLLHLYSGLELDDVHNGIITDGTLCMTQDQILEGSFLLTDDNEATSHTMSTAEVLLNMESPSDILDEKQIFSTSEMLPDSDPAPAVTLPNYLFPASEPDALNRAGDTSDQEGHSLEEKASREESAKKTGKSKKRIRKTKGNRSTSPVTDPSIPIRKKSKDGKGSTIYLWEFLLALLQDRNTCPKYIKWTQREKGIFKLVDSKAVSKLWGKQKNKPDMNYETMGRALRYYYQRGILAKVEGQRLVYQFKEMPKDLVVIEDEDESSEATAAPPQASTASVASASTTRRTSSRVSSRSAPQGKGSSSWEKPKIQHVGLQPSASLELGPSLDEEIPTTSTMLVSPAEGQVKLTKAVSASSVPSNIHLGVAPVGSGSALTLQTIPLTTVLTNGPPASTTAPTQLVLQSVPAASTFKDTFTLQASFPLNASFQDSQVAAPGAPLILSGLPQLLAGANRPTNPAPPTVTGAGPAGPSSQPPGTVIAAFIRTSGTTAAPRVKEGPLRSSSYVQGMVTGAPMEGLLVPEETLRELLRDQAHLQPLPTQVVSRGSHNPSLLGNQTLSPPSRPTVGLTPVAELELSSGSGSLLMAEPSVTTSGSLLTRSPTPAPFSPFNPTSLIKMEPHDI
# ETV1, sequence (P50549 whole entry): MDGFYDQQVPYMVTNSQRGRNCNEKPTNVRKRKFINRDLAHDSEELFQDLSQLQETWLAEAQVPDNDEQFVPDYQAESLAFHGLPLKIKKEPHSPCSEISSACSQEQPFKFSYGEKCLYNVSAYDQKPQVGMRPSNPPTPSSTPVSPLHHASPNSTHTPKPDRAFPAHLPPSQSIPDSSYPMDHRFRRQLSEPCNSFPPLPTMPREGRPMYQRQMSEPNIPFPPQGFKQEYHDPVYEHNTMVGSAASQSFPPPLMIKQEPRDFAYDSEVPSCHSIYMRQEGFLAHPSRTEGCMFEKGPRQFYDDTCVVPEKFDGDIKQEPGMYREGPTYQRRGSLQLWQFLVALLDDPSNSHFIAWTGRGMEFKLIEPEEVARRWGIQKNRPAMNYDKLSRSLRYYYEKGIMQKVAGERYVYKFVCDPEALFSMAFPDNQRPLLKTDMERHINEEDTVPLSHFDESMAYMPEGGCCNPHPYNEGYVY
# HSF1, sequence (Q00613 whole entry): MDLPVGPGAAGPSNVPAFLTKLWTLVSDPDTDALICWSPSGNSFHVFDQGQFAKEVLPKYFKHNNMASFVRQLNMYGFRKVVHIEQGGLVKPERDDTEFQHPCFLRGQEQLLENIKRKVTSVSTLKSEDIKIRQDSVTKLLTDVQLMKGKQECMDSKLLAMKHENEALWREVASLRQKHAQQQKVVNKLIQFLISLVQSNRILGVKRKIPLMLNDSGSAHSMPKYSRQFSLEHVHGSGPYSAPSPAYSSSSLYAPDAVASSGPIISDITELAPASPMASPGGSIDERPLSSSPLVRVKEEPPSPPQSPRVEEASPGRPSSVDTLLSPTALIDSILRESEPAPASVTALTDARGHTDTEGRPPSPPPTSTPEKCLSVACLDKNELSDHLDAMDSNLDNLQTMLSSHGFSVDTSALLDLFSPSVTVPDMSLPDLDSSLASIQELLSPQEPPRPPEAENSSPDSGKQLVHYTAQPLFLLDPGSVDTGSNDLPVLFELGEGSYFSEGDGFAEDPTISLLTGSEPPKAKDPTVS
# SPIB, sequence (Q01892 whole entry): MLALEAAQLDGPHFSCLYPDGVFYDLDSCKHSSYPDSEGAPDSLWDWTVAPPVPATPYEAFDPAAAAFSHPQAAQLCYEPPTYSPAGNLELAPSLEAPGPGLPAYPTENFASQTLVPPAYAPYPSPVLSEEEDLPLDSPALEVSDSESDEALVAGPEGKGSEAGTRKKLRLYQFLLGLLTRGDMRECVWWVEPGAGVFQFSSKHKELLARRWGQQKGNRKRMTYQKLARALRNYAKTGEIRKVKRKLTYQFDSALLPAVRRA
sequence,measurement,setting,value
CGAAAG,binding signal,FLI1,"1.15 fold enrichment (6-mer frequency, TF over GST control)"
same,binding signal,ELK1,"1.13 fold enrichment (6-mer frequency, TF over GST control)"
same,binding signal,GABPA,"1.08 fold enrichment (6-mer frequency, TF over GST control)"
same,binding signal,ERG,"1.04 fold enrichment (6-mer frequency, TF over GST control)"
same,binding signal,ELF1,"1.09 fold enrichment (6-mer frequency, TF over GST control)"
same,binding signal,EHF,"1.01 fold enrichment (6-mer frequency, TF over GST control)"
same,binding signal,SPI1,"1.16 fold enrichment (6-mer frequency, TF over GST control)"
same,binding signal,SPIB,"1.06 fold enrichment (6-mer frequency, TF over GST control)"
same,binding signal,FEV,"1.04 fold enrichment (6-mer frequency, TF over GST control)"
same,binding signal,ETV5,"1.1 fold enrichment (6-mer frequency, TF over GST control)"
same,binding signal,HSF1,"1.81 fold enrichment (6-mer frequency, TF over GST control)"
same,binding signal,SPIC,"1.03 fold enrichment (6-mer frequency, TF over GST control)"
same,binding signal,ELF4,"1.06 fold enrichment (6-mer frequency, TF over GST control)"
same,binding signal,ELK4,"1.09 fold enrichment (6-mer frequency, TF over GST control)"
same,binding signal,ETV2,"1.13 fold enrichment (6-mer frequency, TF over GST control)"
same,binding signal,ELF3,"1.21 fold enrichment (6-mer frequency, TF over GST control)"
same,binding signal,CRX,"1.11 fold enrichment (6-mer frequency, TF over GST control)"
same,binding signal,ETV1,"1.01 fold enrichment (6-mer frequency, TF over GST control)"
